Measured values: PubChem BioAssay (NCI)
The panel holds about 83,000 compounds, 20% with a hit somewhere; the sample as a whole holds those more often.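 Single-dose data. Exposure time 48 hours. Values below 10 considered active.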 Activity calls are given as the source filed them.

What was measured:
Assay in all cases: NCI-60 one-dose screen, 48 h (100 = growth as untreated, 0 = no growth, -100 = all killed)
Conditions in all cases: 10 µM unless noted
[1] = tested on: SK-MEL-2 melanoma
[2] = tested on: EKVX NSCLC
[3] = tested on: SN12C renal
[4] = tested on: UO-31 renal
[5] = tested on: TK-10 renal
[6] = tested on: ACHN renal
[7] = tested on: CAKI-1 renal
[8] = tested on: A498 renal
[9] = tested on: CCRF-CEM leukemia
[10] = tested on: MOLT-4 leukemia
[11] = tested on: SR leukemia
[12] = tested on: RPMI-8226 leukemia
[13] = tested on: OVCAR-8 ovarian
[14] = tested on: OVCAR-5 ovarian
[15] = tested on: OVCAR-4 ovarian
[16] = tested on: SK-OV-3 ovarian
[17] = tested on: OVCAR-3 ovarian
[18] = tested on: HS 578T breast
[19] = tested on: NCI/ADR-RES ovarian
[20] = tested on: IGROV1 ovarian

Measured: growth

CC(C)CN(C(=O)c1ccc(Cl)cc1)c1c(N)n(CC(C)C)c(=O)[nH]c1=O
inactive: [1] 96.4% | [2] 106% | [3] 87.8% | [4] 98.2% | [5] 125% | [6] 101% | [7] 50.2% | [8] 108% | [9] 93.1% | [10] 97.2% | [11] 64.1% | [12] 84.8% | [13] 93.8% | [14] 88.3% | [15] 107% | [16] 26.8% | [17] 115% | [18] 84.8% | [19] 101%

O=C1c2ccccc2C(=O)c2c(NCCN=Cc3ccccc3O)cccc21
active: [7] -10.3% | [10] -16.4%
inactive: [1] 108% | [2] 56% | [3] 50.3% | [4] 39.3% | [5] 68.5% | [6] 30.9% | [8] 35.1% | [9] 59% | [12] 78.8% | [13] 21% | [14] 78.9% | [15] 72.1% | [16] 56.9% | [20] 51.9% | [17] 72.3% | [18] 43.4% | [19] 59.9%

COc1nccnn1
inactive: [2] 107% | [3] 97.1% | [4] 100% | [5] 93.3% | [6] 100% | [7] 108% | [8] 92.9% | [9] 99.8% | [10] 106% | [12] 70.1% | [13] 111% | [14] 101% | [15] 101% | [16] 110% | [20] 118% | [17] 146% | [18] 86.7% | [19] 101%
active: [1] -31.3%

O=C1/C(=C/c2ccc(O)cc2)COc2ccc(-c3ccccc3)cc21
active: [9] -25.2% | [10] -22.5% | [12] -29.7%
inactive: [1] 66.9% | [2] 105% | [3] 76.2% | [4] 42.9% | [5] 83.9% | [6] 86% | [7] 132% | [8] 100% | [13] 71.9% | [14] 102% | [15] 100% | [16] 107% | [20] 51.6% | [17] 56.5% | [18] 88.2% | [19] 78.2%

COc1ccc(C2CC(c3cccc(Nc4ccncc4)c3)=NN2c2ccccc2)cc1 (stereo unspecified)
active: [11] 2.73% | [12] -6.86%
inactive: [1] 71.7% | [2] 87.2% | [3] 80.6% | [4] 64.3% | [5] 68.7% | [6] 69.2% | [7] 51.5% | [8] 78% | [9] 30.7% | [10] 10.7% | [13] 20.5% | [15] 51.8% | [16] 67.7% | [20] 43.7% | [17] 61.3% | [18] 68.5% | [19] 69.9%

COc1cc(C2CC(c3cccc(Nc4ccncc4)c3)=NN2c2ccc(Cl)cc2)cc(OC)c1OC (stereo unspecified)
inactive: [1] 55.8% | [2] 65.2% | [3] 54.7% | [4] 42.4% | [5] 68.4% | [7] 19.2% | [8] 64.1% | [14] 72.1% | [16] 64.5% | [18] 27.8% | [19] 42.7%
active: [6] -62.1% | [9] -9.68% | [10] -17.3% | [12] -18.7% | [13] -26.5% | [15] 6.52% | [20] 4.16% | [17] -25.3%

O=C(O)C(/C=C/c1ccco1)=N\Nc1nc(-c2ccc(Cl)cc2)cs1
inactive: [1] 11.5% | [2] 67.1% | [3] 86.8% | [4] 38.8% | [5] 77.6% | [6] 69% | [7] 63.9% | [8] 65.2% | [9] 24% | [10] 40.9% | [11] 41.5% | [13] 36.6% | [14] 98.9% | [15] 43.1% | [16] 70.9% | [18] 77.3% | [19] 12.5%
active: [20] -10% | [17] -4.27%

Nc1nnc2cc(Cl)ccc2n1
active: [1] -25.9%
inactive: [2] 112% | [3] 90.1% | [4] 89.8% | [5] 136% | [6] 89.9% | [7] 112% | [8] 54% | [9] 87.7% | [10] 111% | [12] 68.9% | [13] 105% | [14] 105% | [15] 111% | [16] 96.5% | [20] 96.3% | [17] 145% | [18] 86.4%

COc1ccc(Cn2nc(-c3ccccc3)c3c2CCc2cnoc2-3)cc1
inactive: [1] 111% | [2] 65.9% | [3] 76.8% | [4] 70% | [5] 105% | [6] 81.4% | [7] 66.3% | [8] 58.7% | [9] 67.8% | [10] 52.7% | [11] 36% | [13] 80.8% | [14] 102% | [15] 72.1% | [16] 83.1% | [20] 86% | [17] 87.4% | [18] 90.7% | [19] 66.7%

CSc1nnc2c(=O)n(C)c(=O)n(C)c2n1
inactive: [2] 111% | [3] 96.1% | [4] 88.9% | [5] 99.9% | [6] 98% | [7] 110% | [8] 88.7% | [9] 88.3% | [10] 106% | [12] 75.8% | [13] 106% | [14] 100% | [15] 105% | [16] 103% | [20] 101% | [17] 144% | [18] 86.6% | [19] 101%
active: [1] -28.8%

c1ccc(-c2nnc(Nc3ccc4c(c3)OCCO4)o2)c(NCc2ccncc2)c1
inactive: [2] 35.4% | [3] 27.5% | [4] 30.2% | [5] 50.9% | [6] 23.4% | [7] 21.1% | [8] 10% | [9] 20.4% | [10] 21.1% | [11] 10.9% | [13] 20.2% | [14] 32.2% | [15] 35.5% | [20] 28.5% | [18] 64.4%
active: [1] 4.04% | [16] -2.96% | [17] -36.9%

c1ccc(N2N=C(c3cccc(Nc4ccncc4)c3)CC2c2ccc3c(c2)OCO3)cc1 (stereo unspecified)
active: [9] 1.64% | [10] 7.98% | [11] 4.46% | [12] 2.64% | [17] 7.28% | [19] -1.79%
inactive: [1] 39% | [2] 45.8% | [3] 40.8% | [4] 30.6% | [5] 63.1% | [6] 28.7% | [7] 25.7% | [8] 46.1% | [13] 21.7% | [15] 33.6% | [16] 22.1% | [20] 16% | [18] 23.8%

COc1ccc(Cn2nc3c(c2-c2cc(OC)c(OC)c(OC)c2)-c2oncc2CC3)cc1
inactive: [1] 103% | [2] 85.6% | [3] 93.5% | [4] 65.8% | [5] 96.2% | [6] 91.9% | [7] 65.2% | [8] 80.3% | [9] 103% | [10] 77.9% | [11] 25.5% | [13] 107% | [14] 88% | [15] 86.8% | [16] 94.7% | [20] 81.8% | [17] 98% | [18] 116% | [19] 65.9%

CCCCCCCCCCCCCCCC(=O)OC[C@@]1(O)C[C@@]23CC[C@@H]4C(C)(C)[C@H](O)CC[C@@]4(C)[C@@H]2CC[C@H]1C3
inactive: [1] 104% | [2] 100% | [3] 96% | [4] 92.4% | [5] 101% | [6] 108% | [7] 94.2% | [8] 105% | [9] 100% | [10] 101% | [11] 98.2% | [12] 102% | [13] 108% | [15] 113% | [16] 97.1% | [20] 117% | [17] 107% | [18] 100% | [19] 106%

CS(=O)(=O)c1ccc(-c2cc3c(oc2=O)-c2ccccc2OC3O)cc1 (stereo unspecified)
inactive: [1] 99.2% | [2] 98.4% | [3] 104% | [4] 74% | [5] 99.9% | [6] 98.6% | [7] 75.4% | [8] 87.7% | [9] 58.9% | [10] 86.3% | [12] 90.6% | [13] 95.9% | [14] 98.2% | [15] 94% | [16] 92.8% | [20] 102% | [17] 88.2% | [18] 88.5% | [19] 105%

COc1ccncc1C#Cc1cncc(C(=O)Nc2ccc(CN3CCN(C)CC3)c(C(F)(F)F)c2)c1
active: [1] -0.485% | [11] 9.65%
inactive: [2] 38.4% | [3] 17.7% | [4] 11.7% | [5] 50.6% | [6] 13.2% | [7] 15.4% | [8] 28.9% | [9] 12.3% | [10] 22.5% | [13] 36.7% | [14] 22.2% | [15] 30.7% | [16] 32.7% | [20] 11.3% | [17] 43.5% | [18] 11.8%
